Assay outcomes from PubChem BioAssay.
An excerpt weighted towards active compounds, which were near 1.4% of everything screened.
SARS PLP yeast: blocks SARS-CoV papain-like protease in a yeast assay; S. cerevisiae expressing SARS-CoV PLpro, growth rescue; Potency, µM (series often up to 32.9 µM), for inactives: top-dose activity, positive = growth rescue, actives largely listed as activators; 0.19% of 330,000 active; AID 485353; calls by dose curve; further: 0% is about no effect; nearly all actives have a fitted effect of over 55% in size
VACV mCherry inh: inhibitors of vaccinia virus infection (mCherry reporter signal); Vaccinia virus mCherry reporter infection, fluorescence; Potency, µM (highest dose often 36.5 µM), for inactives: at the highest dose activity change, negative = inhibition, hits mostly inhibitors; 0.63% of 310,000 active; AID 720579; calls by dose curve; tested in A549 cells; further: on the % scale 0 is the no-effect control and ±100 the full control effect; nearly all actives have a fitted effect of over 35% in size
VACV Venus inh: inhibitors of vaccinia virus (Venus reporter) | Vaccinia virus Venus reporter expression, fluorescence | Potency, µM (highest dose often 36.5 µM), for inactives: top-dose activity change, negative = inhibition, usual class: inhibitors | 0.46% of 330,000 active; calls by dose curve; tested in A549 cells; further: on the % scale 0 is the no-effect control and ±100 the full control effect; nearly all actives have a fitted effect of over 30% in size
AmpC no deterg: inhibitors of E. coli AmpC beta-lactamase without detergent | AmpC nitrocefin hydrolysis, absorbance 480 nm, 0.0001% Triton | Potency, µM (series often up to 57.1 µM), for inactives: top-dose activity change, negative = inhibition, actives largely listed as inhibitors | 0.52% of 330,000 active;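 further: plate controls were no compound for no effect and no enzyme for full effect; nearly all actives have a fitted effect of over 20% in size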
Target sequence (P00811 whole entry, looked up): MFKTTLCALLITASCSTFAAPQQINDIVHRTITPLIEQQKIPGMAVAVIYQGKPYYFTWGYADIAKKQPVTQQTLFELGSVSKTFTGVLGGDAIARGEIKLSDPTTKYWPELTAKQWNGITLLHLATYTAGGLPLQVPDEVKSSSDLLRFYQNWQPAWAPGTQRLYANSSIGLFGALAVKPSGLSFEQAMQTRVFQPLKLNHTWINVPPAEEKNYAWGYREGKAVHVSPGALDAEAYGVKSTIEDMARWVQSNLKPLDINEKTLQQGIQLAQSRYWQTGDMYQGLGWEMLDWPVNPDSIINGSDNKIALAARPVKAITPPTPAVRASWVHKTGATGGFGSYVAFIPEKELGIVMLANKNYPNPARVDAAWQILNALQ
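20 mM phosphate pH 7.0 + 0.01% (detergent screen) or 0.0001% Triton X-100; 5.3 nM AmpC reagent; cpd preinc 15 min RT; nitrocefin (800 uM stock) to start; A480 q20 s × 4 min; Activity was normalised to no-enzyme and no-compound control wells.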
AMA1 RON2 block: disrupts binding of P. falciparum AMA1 to RON2; AlphaScreen AMA1-biotinylated RON2 peptide binding; Potency, µM (series often up to 58.2 µM), for the others: at the highest dose activity change, negative = inhibition, most hits filed as inhibitors; 0.2% of 360,000 active; AID 720542;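 further: 0% = vehicle wells and -100% = peptide control; nearly all actives have a fitted effect of over 45% in size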
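AMA1 (3D7) with his tag at 25 nM final met compounds first, then biotinylated RON2 peptide at 25 nM; detection used donor plus acceptor beads, 10 µg/mL apiece, read by AlphaScreen after 30 min at room temperature.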
AmpC detergent: inhibitors of E. coli AmpC beta-lactamase with detergent; AID 485294; AmpC hydrolysis of nitrocefin, absorbance 480 nm, 0.01% Triton; Potency, µM (doses to about 114 µM), inactives show at the top dose activity change, negative = inhibition, most hits filed as inhibitors; 0.041% of 370,000 active; P00811;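 further: 0% = no-compound wells and -100% = no-enzyme wells; nearly all actives have a fitted effect of over 25% in size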
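AmpC (5.3 nM in the dispensed reagent) in 20 mM phosphate pH 7.0 with 0.01% (detergent screen) or 0.0001% Triton X-100 was preincubated with compounds for 15 min at room temperature. Nitrocefin was then added from an 800 uM solution, and hydrolysis was followed at 480 nm.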
The depositor's hits bear a star; i = inactive; ? = inconclusive; . = no result shown; ! = not confirmed by another sample; [ ] = remark or other dose. Unless noted, the call rests on the fitted dose curve; in most records, active means well fitted curve in the direction sought with a large enough effect; inconclusive means small, poorly fitted or top-dose-only effect, or another doubt; inactive means no such curve, though single readings can be large; an effect the other way counts as inactive or inconclusive. Potency means the concentration at half of the fitted maximal effect.

SMILES	SARS PLP yeast	VACV mCherry inh	VACV Venus inh	AmpC no deterg	AMA1 RON2 block	AmpC detergent
COc1ccc(OC)c(/C=C/C(=O)N2C(=O)c3cccc(N)c3C2=O)c1	-19.0%	-25.8%	-13.2%	31.6µM*	3.4%	-2.0%
CC(=O)Nc1ccc(C(=O)/C=C/c2ccco2)cc1	-1.5%	i	3.5%	-33.1%	-17.1%	-10.0%
Cc1cc(=O)n(-c2ccccc2)n1C	0.4%	5.01µM*!	?	-18.8%	9.3%	.
Cc1cc(C)n(-c2nc(Nc3ccccc3C(F)(F)F)nc(-n3nc(C)cc3C)n2)n1	-6.5%	.	12.6µM*	113.5%	11.0%	-5.8%
COc1ccc(Br)cc1/C=N/NC(=O)c1cc(Br)ccc1O	2.8%	.	.	-27.1%	.	-1.8%
COc1ccc(CN2CCN(C(C)=O)CC2)cc1OC1CCN(C(=O)c2ccc3[nH]c(C)c(C)c3c2)CC1	.	-9.9%	1.6%	.	.	.
O=C(Nc1cccc(NC(=O)c2cccs2)c1)c1ccc2c(c1)OCO2	-1.5%	?	-25.7%	10µM*	6.9%	?
O=C(Cn1nc(Cl)nc1Cl)c1ccc(F)cc1	-0.8%	.	.	-5.5%	3.5%	-9.1%
COc1ccc2c(c1)c1c(c(=O)n(Cc3ccccc3)c(=O)n1Cc1cccc(Cl)c1)n2C	.	-18.9%	-10.3%	.	.	2.3%
CCn1c(C)nc2cc(C(=O)N/N=C/c3cccc(OC)c3O)ccc21	8.3%	10µM*	?	13.2%	71.5%	2.0%
O=[N+]([O-])c1ccc(/C=N/n2c(CO)nc3ccccc32)s1	-10.3%	5.01µM*	3.98µM*	-15.0%	-0.1%[11.6 µM]	1.6%
O=C(NCC(c1ccco1)N1CCc2ccccc21)C(=O)Nc1ccccc1F (stereo not drawn)	-24.9%	-9.7%	-29.7%	-25.2%	?	-22.3%
O=C(Nc1cccc(NC(=O)c2ccco2)c1)c1ccc2c(c1)OCO2	2.0%	.	.	11.2µM*	2.2%	-6.1%
COc1ccc(O)c(/C=N/NC(=O)c2ccc(CSc3nc(C)cc(C)n3)cc2)c1	?	8.91µM*	?	-21.1%	-5.6%	0.1%
CCOc1ccccc1N1CCN(C2=C(NS(=O)(=O)c3cccs3)C(=O)c3ccccc3C2=O)CC1	-0.5%	.	?	-12.8%	10µM*	?
CCOC(=O)N1CCC(c2cc(=O)n3[nH]ccc3n2)CC1	-7.7%	i	0.4%	-14.6%	0.5%	?
Cc1ccc(C(=O)N/C(=C\c2ccc(-c3ccc(Cl)cc3)o2)C(=O)NCCCN(C)C)cc1	-0.5%	?	12.6µM*	271.8%	27.2%	?
Cc1cc(N(C)C)c(C)cc1/C=C/c1ccnc2ccccc12	.	-26.0%	12.5%	.	.	.
Cn1c(=O)c2c(-c3ccccc3)n(N3CCOCC3)cc2n(C)c1=O	-8.8%	-3.5%	1.3%	-14.4%	-0.8%	?
CC(=NNC(=S)N1CCCCC1)c1ccccn1	.	4.47µM*	10µM*	.	13.6%	.
COc1cc(-c2ccno2)ccc1S(=O)(=O)N1CCN(c2cccc(Cl)c2)CC1	.	-10.2%	0.8%	.	.	12.4%
Cc1ccc(C(=O)Nc2ccccc2N2CCCCC2)cc1[N+](=O)[O-]	0.9%	i	-7.2%	-22.1%	-0.8%	-13.3%
Cc1cccc(NC(=O)/C(C#N)=C/c2cn(CC(=O)NCc3ccco3)c3ccccc23)c1C	4.3%	-17.7%	-27.7%	14.1µM*	0.0%	-11.8%
COc1ccc2ccccc2c1/C=N\NC(=O)c1ccc(C)s1	-4.9%	-2.4%	-19.1%	11.2µM*	24.0%	-0.9%
COc1cccc(C=NNC(=O)c2ccncc2)c1O	.	1.58µM*	?	.	-15.1%	.
SMILES	SARS PLP yeast	VACV mCherry inh	VACV Venus inh	AmpC no deterg	AMA1 RON2 block	AmpC detergent
COc1cccc(Cn2nnc(C(=O)NCc3ccc4c(c3)OCO4)c2N)c1	3.2%	-5.8%	-2.6%	35.5µM*	11.1%	1.0%
CC(C)c1cccc(-c2ccc3c(c2)S(=O)(=O)c2cccc(C(=O)NCc4ccccc4)c2C3=O)c1	1.0%	-15.4%	?	-36.2%	2.5%	.
O=[N+]([O-])c1ccc(Cl)c(/C=N/N2CCN(Cc3ccccc3Cl)CC2)c1	-0.8%	.	-14.5%	-26.9%	?	-17.1%
Oc1c(/C=C/C=C/C=Nc2ccccc2)sc(=S)n1Cc1ccccc1	-1.5%	.	.	12.6µM*	-7.2%	-1.6%
Fc1ccc(NC(=S)NN=Cc2ccccc2Cl)cc1	.	-24.8%	-1.5%	.	34.5%	.
Cc1cc(C)n2c(Nc3ccc4c(c3)OCCO4)c(-c3ccccn3)nc2n1	.	?	-25.8%	.	8.91µM*	.
COc1ccc2c(c1)OC(C)CN(CCNC(=O)c1csc(-c3cccs3)n1)C2 (stereo not drawn)	.	-5.6%	13.6%	.	.	.
Cc1[nH]c2c(F)cccc2c1CC(=O)NCCN1Cc2ccccc2OC(C)C1 (stereo not drawn)	.	-11.1%	-11.9%	.	.	.
Cc1ccc(C(=O)Nc2ccc(C(=O)N/N=C/c3c[nH]c4ccccc34)cc2)cc1	-17.2%	i	-18.6%	-31.0%	25.8%	?
O=C(Nc1ccc(S(=O)(=O)Nc2nccs2)cc1)c1nn(-c2ccc(F)cc2)ccc1=O	-3.8%	.	.	10µM*	-29.4%	1.3%
COc1ccc(C(=O)Nc2nc(-c3cccs3)cs2)cc1	.	-21.1%	-28.5%	.	-25.4%	3.1%
Cc1ccc(S(=O)(=O)NC(CC(=O)N2CCOCC2)c2ccco2)cc1 (stereo not drawn)	2.8%	-13.6%	-2.9%	0.141µM*	-1.5%	4.8%
COc1ccc(CNC(=S)NC2CCCCC2)cc1	0.7%	-10.0%	-27.4%	-27.3%	0.0%	?
COc1cc(/C=N/NC(=O)c2cc(-c3ccccc3)nc3ccccc23)cc(OC)c1O	3.3%	.	.	59.1%	61.3%	-13.0%
CC/C(=N\Nc1ccc([N+](=O)[O-])cc1[N+](=O)[O-])c1ccc(O)cc1	-0.2%	.	.	-58.9%	-23.4%	-3.8%
O=C(N/N=C/c1cc(Br)cc(Br)c1O)c1ccncc1	-4.6%	7.94µM*	?	-24.1%	-87.0%	2.1%
CSc1ncccc1C(=O)NCC1Cc2cc(-c3cnccn3)ccc2O1 (stereo not drawn)	.	-2.4%	6.5%	.	.	.
O=C(COC(=O)C1CCCCC1)Nc1cccc(F)c1	-14.1%	-15.9%	-1.3%	-22.0%	11.0%	.
NC(Cc1ccc(C(F)(F)F)cc1)c1csc(NC(=O)NCCc2ccccc2)n1 (stereo not drawn)	.	?	11.2µM*	.	65.5%	.
